Experimental data reported in PubChem BioAssay AID1159580 (chemical genetic matrix, 2015).
In all, about 5,500 compounds went through this assay and about 2,000 (36%) were called active. About 18% were inconclusive and are not listed. Some of the results follow. Unmarked numbers belong to inactive results. Rule as the data show it: active = normalized growth mostly below about 0.91 (no sharp cut-off); inconclusive = no clear call, values can overlap the other calls; inactive = mostly above about 0.92.

Experiment: chemical genetic growth profiling, strain panel (AID 1159580);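 also: tested at 20 µM; growth read once vehicle control cultures reached saturation at 30 °C; 1 = growth at the plate median or of vehicle wells; lower values mean less growth of the strain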
Settings: S. cerevisiae deletion strains, growth OD
[1] = locus YAL040C, strain CLN3, active compounds read low
[2] = locus YCL061C, strain MRC1 (second series), active compounds read low
[3] = locus YDR363W, strain ESC2, active compounds read low
[4] = locus YER002W, strain NOP16, active compounds read low
[5] = locus YJR075W, strain HOC1, active compounds read low
[6] = locus YMR263W, strain SAP30, active compounds read low
[7] = locus YMR307W, strain GAS1, active compounds read low
[8] = locus YNL128W, strain TEP1, active compounds read low
[9] = locus YNL153C, strain GIM3, active compounds read low
[10] = locus YNL175C, strain NOP13, active compounds read low
[11] = locus YNL197C, strain WHI3, active compounds read low
[12] = locus YNL224C, strain SQS1, active compounds read low
[13] = locus YNL322C, strain KRE1, active compounds read low
[14] = locus YOR083W, strain WHI5 (second series), active compounds read low
[15] = locus YPL055C, strain LGE1, active compounds read low
[16] = locus YPL241C, strain CIN2, active compounds read low
[17] = locus YAL013W, strain DEP1, active compounds read low
[18] = locus YGR078C, strain PAC10, active compounds read low

SMILES | normalized growth [1] | normalized growth [2] | normalized growth [3] | normalized growth [4] | normalized growth [5] | normalized growth [6] | normalized growth [7] | normalized growth [8] | normalized growth [9] | normalized growth [10] | normalized growth [11] | normalized growth [12] | normalized growth [13] | normalized growth [14] | normalized growth [15] | normalized growth [16] | normalized growth [17] | normalized growth [18] | normalized growth (locus YDR150W, strain NUM1, active compounds read low) | normalized growth (locus YGR229C, strain SMI1, active compounds read low)
COc1ccc2c3c1O[C@H]1C(=O)CC[C@@]4(O)C(C2)N(CC2CC2)CCC314 (stereo not given in full) | 0.992 | 0.999 | 1.02 | 0.991 | 0.995 | 1 | 0.993 | 0.99 | 0.995 | 1.01 | 1.02 | 0.992 | 1.01 | 0.999 | 1 | 0.999 |  |  |  | 
CCCN(CCC)[C@@H]1CCc2ccc(O)cc2C1 | 1.03 | 0.988 | 0.989 | 0.972 |  | 0.983 | 1.01 |  | 0.978 | 0.982 | 0.982 | 1.01 | 0.978 | 0.996 | 0.988 |  | 0.964 |  |  | 
CCCN(CCC)C1CCc2ccc(O)cc2C1 (stereo not given) | 1.1 | 1.01 | 1.01 | 1.01 | 1 |  | 1.02 | 1.02 |  | 1.01 | 1.01 | 0.995 |  | 0.991 | 1.02 | 1.01 | 1.03 | 0.993 |  | 
CC[C@@H]1Cc2cc(O)ccc2C2=C1c1ccc(O)cc1C[C@H]2CC | 0.852 (active) | 0.995 | 1.02 | 1.02 | 0.991 |  |  |  |  | 0.904 (active) | 0.954 | 0.643 (active) | 0.993 | 0.507 (active) | 1.01 |  | 1.01 | 0.777 (active) | 0.996 | 1.04
